Paper PMC7862700, “An all-to-all approach to the identification of sequence-specific readers for epigenetic DNA modifications on cytosine”

Legend:
Assay in all cases: DAPPL (digital affinity profiling via proximity ligation, sequencing); 10 mM Tris-HCl pH 7.5, 50 mM NaCl, 1 mM DTT, 4% glycerol, room temperature, 30 min; GST-TFs on glutathione beads, 16-mer random dsDNA library, 0.1% formaldehyde crosslink after washing; high values mean tight binding
FLI1 = target: T1, FLI1 (Homo sapiens, UniProt Q01543 1-452); details: protein: recombinant; tags: N-terminal GST; dsDNA, one strand shown
T1 sequence: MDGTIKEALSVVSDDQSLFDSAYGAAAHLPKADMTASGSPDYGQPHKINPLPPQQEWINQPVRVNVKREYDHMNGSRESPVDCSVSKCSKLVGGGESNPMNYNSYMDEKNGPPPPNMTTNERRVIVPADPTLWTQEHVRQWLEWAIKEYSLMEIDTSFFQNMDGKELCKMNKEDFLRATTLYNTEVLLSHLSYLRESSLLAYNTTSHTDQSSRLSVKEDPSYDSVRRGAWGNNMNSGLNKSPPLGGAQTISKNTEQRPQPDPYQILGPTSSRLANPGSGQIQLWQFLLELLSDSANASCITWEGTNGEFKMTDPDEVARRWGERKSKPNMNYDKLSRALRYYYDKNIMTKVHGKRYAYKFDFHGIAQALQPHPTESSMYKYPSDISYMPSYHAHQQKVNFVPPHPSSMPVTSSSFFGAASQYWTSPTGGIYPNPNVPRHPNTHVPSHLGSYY
Summary of the method: (§1)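 Binding signal is defined as a hexamer's read frequency for one factor over its frequency for the tag-only sample. To obtain reads, GST-fused human transcription factors were expressed in yeast, captured on glutathione beads, barcoded with DNA and pooled with that sample. Pools met 200 nmole of a 16-mer random double-stranded DNA library in Tris/NaCl/DTT/glycerol buffer for 30 min at room temperature before washing, 0.1% formaldehyde crosslinking, proximity ligation (BsaI/T4 ligase, 1 h, 37 °C), PCR and Illumina NextSeq500 sequencing.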

ELK1 = target: T2, ELK1 (Homo sapiens, UniProt P19419 1-428); details: protein: recombinant; tags: N-terminal GST; dsDNA, one strand shown
T2 sequence: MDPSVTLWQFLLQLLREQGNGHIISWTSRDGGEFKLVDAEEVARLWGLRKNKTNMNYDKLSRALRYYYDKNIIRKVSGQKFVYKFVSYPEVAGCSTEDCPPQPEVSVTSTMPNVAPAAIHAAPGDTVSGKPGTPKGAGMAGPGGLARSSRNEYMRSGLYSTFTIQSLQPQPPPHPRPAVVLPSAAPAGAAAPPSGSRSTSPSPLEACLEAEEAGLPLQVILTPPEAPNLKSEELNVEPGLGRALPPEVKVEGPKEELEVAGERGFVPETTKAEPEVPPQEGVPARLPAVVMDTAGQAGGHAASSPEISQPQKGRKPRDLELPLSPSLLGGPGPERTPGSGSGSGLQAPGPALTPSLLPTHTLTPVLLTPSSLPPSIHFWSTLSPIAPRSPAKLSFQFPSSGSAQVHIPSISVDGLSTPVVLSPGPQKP
Summary of the method: as §1

GABPA = target: T3, GABPA (Homo sapiens, UniProt Q06546 1-454); details: protein: recombinant; tags: N-terminal GST; dsDNA, one strand shown
T3 sequence: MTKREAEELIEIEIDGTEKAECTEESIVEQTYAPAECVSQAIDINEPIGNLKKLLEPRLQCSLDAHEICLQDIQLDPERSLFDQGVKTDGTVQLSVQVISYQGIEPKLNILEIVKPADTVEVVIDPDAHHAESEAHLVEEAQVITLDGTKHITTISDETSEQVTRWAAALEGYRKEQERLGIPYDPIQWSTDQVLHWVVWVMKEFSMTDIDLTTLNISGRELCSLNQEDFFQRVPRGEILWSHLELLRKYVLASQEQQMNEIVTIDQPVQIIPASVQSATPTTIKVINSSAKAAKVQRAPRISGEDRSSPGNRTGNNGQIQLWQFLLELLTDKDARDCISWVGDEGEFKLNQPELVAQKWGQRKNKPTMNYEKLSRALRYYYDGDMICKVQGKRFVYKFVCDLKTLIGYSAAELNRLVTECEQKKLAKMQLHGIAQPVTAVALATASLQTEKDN
Summary of the method: as §1

ERG = target: T4, ERG (Homo sapiens, UniProt P11308 1-479); details: protein: recombinant; tags: N-terminal GST; dsDNA, one strand shown
T4 sequence: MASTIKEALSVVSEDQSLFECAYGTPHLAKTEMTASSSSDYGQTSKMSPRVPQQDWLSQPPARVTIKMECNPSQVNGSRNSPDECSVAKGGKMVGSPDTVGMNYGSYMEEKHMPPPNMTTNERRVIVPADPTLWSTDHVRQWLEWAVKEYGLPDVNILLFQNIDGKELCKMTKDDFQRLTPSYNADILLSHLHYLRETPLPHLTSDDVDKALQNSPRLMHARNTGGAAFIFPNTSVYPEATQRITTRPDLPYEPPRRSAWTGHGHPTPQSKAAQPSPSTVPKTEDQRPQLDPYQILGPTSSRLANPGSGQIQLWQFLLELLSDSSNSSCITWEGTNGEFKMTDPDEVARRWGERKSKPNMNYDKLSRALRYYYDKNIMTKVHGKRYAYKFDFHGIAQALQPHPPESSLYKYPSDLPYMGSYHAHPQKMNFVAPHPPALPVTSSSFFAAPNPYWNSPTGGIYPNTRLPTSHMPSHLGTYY
Summary of the method: as §1

ELF1 = ELF1 (Homo sapiens, UniProt P32519 1-619); details: protein: recombinant; tags: N-terminal GST; dsDNA, one strand shown
Summary of the method: as §1

EHF = target: T5, EHF (Homo sapiens, UniProt Q9NZC4 1-300); details: protein: recombinant; tags: N-terminal GST; dsDNA, one strand shown
T5 sequence: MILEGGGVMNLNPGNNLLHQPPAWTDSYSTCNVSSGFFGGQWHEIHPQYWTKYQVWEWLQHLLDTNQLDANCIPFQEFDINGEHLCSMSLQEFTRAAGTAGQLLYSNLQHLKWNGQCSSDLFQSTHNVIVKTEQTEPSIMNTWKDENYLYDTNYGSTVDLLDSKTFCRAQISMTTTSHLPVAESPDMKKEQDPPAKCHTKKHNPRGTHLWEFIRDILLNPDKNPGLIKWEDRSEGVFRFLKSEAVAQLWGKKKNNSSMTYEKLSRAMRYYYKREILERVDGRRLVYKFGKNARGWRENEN
Summary of the method: as §1

SPI1 = SPI1 (Homo sapiens, UniProt P17947 1-270); details: protein: recombinant; tags: N-terminal GST; dsDNA, one strand shown
Summary of the method: as §1

SPIB = SPIB (Homo sapiens, UniProt Q01892 1-262); details: protein: recombinant; tags: N-terminal GST; dsDNA, one strand shown
Summary of the method: as §1

ELK3 = target: T6, ELK3 (Homo sapiens, UniProt P41970 1-407); details: protein: recombinant; tags: N-terminal GST; dsDNA, one strand shown
T6 sequence: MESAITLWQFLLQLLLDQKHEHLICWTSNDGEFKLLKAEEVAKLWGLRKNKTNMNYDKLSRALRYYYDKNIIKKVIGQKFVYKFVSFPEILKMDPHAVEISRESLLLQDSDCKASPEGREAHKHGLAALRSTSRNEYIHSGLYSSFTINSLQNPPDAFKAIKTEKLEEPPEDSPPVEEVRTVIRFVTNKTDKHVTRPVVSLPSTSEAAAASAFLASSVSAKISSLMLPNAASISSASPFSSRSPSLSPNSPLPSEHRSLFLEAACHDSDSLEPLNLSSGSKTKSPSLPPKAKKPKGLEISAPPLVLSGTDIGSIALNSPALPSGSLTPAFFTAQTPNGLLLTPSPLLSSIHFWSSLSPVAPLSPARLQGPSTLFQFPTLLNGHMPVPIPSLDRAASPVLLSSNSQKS
Summary of the method: as §1

FEV = target: T7, FEV (Homo sapiens, UniProt Q99581 1-238); details: protein: recombinant; tags: N-terminal GST; dsDNA, one strand shown
T7 sequence: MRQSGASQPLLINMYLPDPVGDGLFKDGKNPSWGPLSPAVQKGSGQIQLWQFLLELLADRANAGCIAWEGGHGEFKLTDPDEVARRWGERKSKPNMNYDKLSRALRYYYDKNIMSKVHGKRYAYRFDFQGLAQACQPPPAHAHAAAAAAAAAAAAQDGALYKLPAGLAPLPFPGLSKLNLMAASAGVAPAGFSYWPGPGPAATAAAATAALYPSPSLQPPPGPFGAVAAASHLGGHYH
Summary of the method: as §1

ETV5 = ETV5 (Homo sapiens, UniProt P41161 1-510); details: protein: recombinant; tags: N-terminal GST; dsDNA, one strand shown
Summary of the method: as §1

HSF1 = HSF1 (Homo sapiens, UniProt Q00613 1-529); details: protein: recombinant; tags: N-terminal GST; chain copies: 3; dsDNA, one strand shown
Summary of the method: as §1

SPIC = target: T8, SPIC (Homo sapiens, UniProt Q8N5J4 1-248); details: protein: recombinant; tags: N-terminal GST; dsDNA, one strand shown
T8 sequence: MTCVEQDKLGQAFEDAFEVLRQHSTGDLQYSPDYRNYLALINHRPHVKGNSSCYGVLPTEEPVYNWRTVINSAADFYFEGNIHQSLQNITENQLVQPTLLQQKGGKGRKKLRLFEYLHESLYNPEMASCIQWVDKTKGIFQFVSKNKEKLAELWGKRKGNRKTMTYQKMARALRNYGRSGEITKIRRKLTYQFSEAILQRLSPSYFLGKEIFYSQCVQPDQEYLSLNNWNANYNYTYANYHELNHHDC
Summary of the method: as §1

ELF4 = ELF4 (Homo sapiens, UniProt Q99607 1-663); details: protein: recombinant; tags: N-terminal GST; dsDNA, one strand shown
Summary of the method: as §1

ELK4 = target: T9, ELK4 (Homo sapiens, UniProt P28324-2 1-405); details: protein: recombinant; tags: N-terminal GST; dsDNA, one strand shown
T9 sequence: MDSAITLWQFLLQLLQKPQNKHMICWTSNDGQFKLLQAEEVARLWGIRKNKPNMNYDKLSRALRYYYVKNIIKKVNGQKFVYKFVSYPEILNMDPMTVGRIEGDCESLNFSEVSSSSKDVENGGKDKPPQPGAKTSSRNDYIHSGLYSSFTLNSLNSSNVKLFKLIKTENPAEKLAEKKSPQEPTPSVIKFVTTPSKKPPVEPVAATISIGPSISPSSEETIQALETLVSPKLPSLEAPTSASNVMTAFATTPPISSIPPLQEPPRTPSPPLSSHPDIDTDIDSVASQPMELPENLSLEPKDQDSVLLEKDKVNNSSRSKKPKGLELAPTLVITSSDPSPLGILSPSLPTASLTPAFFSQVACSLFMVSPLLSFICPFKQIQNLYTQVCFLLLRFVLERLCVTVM
Summary of the method: as §1

ELF3 = target: T10, ELF3 (Homo sapiens, UniProt P78545 1-371); details: protein: recombinant; tags: N-terminal GST; dsDNA, one strand shown
T10 sequence: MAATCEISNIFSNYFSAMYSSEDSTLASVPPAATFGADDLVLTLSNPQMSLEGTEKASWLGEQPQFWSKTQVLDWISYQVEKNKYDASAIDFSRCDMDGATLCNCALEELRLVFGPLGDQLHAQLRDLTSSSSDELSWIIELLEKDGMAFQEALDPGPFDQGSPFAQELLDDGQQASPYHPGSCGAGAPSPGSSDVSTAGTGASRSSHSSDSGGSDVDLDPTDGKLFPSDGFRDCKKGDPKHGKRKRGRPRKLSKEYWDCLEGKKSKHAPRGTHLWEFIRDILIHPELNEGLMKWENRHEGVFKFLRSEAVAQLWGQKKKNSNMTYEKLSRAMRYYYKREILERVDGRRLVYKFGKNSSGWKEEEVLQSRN
Summary of the method: as §1

CRX = CRX (Homo sapiens, UniProt O43186 1-299); details: protein: recombinant; tags: N-terminal GST; dsDNA, one strand shown
Summary of the method: as §1

ETV1 = ETV1 (Homo sapiens, UniProt P50549 1-477); details: protein: recombinant; tags: N-terminal GST; dsDNA, one strand shown
Summary of the method: as §1

Chain of SPIB (Q01892 whole entry): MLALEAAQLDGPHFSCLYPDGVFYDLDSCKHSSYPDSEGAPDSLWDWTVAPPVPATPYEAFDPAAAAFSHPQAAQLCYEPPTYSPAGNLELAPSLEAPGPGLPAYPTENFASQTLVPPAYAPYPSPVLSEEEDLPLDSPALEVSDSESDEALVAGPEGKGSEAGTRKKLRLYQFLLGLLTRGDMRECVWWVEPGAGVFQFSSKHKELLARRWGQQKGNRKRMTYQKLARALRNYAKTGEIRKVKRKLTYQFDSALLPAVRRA
Chain of ELF1 (P32519 whole entry): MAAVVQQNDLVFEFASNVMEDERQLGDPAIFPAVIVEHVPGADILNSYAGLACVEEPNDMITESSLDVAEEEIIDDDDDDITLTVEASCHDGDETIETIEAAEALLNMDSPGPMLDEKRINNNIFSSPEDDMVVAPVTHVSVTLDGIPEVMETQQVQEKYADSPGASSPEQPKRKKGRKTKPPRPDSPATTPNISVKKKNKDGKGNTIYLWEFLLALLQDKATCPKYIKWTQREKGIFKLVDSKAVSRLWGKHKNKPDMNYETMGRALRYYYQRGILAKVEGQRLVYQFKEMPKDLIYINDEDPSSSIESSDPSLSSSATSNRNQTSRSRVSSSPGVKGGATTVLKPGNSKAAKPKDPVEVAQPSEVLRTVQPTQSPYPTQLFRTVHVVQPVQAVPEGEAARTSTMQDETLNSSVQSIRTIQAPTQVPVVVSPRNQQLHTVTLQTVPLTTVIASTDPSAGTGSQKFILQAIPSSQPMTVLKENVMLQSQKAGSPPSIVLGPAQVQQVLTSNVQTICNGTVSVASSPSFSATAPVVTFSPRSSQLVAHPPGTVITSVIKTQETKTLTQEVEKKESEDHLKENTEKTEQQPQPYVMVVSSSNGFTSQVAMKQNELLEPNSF
Chain of HSF1 (Q00613 whole entry): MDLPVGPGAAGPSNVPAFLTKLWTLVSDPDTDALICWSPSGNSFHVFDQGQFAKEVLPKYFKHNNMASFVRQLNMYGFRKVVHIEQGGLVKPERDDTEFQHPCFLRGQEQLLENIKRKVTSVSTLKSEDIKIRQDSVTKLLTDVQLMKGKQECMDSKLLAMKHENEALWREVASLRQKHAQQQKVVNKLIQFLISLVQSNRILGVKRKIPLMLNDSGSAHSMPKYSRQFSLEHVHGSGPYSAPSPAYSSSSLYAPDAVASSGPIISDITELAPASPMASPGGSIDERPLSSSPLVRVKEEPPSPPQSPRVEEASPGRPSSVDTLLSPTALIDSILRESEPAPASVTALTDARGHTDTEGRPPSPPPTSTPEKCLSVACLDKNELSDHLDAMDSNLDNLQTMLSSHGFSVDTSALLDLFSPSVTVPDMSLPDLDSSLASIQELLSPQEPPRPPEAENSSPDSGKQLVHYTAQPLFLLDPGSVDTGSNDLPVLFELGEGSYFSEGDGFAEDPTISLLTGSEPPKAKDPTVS
Chain of ETV1 (P50549 whole entry): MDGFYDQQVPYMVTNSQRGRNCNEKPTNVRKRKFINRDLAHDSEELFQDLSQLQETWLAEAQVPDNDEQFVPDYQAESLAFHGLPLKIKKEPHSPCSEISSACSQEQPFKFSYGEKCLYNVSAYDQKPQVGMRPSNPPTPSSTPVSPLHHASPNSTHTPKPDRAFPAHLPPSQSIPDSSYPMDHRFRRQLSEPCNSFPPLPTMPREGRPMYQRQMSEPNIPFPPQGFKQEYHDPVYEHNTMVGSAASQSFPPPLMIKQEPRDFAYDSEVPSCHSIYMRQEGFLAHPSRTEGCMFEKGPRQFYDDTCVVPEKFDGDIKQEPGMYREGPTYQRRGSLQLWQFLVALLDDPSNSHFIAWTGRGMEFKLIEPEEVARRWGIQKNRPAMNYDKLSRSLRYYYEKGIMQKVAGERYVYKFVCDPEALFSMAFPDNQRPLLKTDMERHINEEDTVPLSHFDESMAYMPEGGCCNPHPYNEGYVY
Chain of ETV5 (P41161 whole entry): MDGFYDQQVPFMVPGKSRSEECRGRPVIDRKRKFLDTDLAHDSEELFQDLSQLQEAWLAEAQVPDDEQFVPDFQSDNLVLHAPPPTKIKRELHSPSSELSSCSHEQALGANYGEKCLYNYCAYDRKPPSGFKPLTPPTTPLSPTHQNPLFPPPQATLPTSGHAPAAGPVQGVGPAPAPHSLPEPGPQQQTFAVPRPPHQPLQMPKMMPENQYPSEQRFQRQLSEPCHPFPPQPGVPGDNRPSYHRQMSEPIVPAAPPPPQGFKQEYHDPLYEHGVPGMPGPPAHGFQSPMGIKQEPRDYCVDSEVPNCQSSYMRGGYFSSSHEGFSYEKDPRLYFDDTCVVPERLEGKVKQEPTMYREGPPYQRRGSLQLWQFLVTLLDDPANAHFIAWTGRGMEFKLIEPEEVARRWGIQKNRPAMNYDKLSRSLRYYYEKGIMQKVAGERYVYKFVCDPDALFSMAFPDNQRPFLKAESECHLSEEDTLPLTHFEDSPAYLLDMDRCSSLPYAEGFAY
Chain of ELF4 (Q99607 whole entry): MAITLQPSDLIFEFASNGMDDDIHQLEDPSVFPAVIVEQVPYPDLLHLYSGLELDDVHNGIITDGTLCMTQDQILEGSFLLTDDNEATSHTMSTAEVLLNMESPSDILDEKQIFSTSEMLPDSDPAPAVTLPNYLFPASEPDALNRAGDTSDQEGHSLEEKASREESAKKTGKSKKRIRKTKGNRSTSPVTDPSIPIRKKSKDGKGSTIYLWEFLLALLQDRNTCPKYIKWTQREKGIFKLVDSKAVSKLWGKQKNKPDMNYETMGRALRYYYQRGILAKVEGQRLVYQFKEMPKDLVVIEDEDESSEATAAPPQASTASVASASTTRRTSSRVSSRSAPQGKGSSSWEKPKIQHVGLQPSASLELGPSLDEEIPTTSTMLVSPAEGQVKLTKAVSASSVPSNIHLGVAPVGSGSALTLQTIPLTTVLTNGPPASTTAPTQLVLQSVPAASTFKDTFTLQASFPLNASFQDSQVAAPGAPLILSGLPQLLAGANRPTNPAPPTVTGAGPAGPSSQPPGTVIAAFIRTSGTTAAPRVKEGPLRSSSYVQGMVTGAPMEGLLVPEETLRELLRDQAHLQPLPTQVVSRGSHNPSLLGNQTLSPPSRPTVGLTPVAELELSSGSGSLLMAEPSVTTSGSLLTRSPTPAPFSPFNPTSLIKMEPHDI
Chain of CRX (O43186 whole entry): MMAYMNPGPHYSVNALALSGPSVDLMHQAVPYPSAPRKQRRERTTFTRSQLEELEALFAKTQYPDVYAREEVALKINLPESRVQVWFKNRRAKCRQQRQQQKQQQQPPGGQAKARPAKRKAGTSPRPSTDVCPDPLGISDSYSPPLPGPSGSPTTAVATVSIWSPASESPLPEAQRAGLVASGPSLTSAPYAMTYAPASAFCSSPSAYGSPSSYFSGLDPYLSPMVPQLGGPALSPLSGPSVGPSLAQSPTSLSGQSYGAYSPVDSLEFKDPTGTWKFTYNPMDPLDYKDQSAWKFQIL

AATAGG
binding signal (FLI1): 1.15 fold enrichment (6-mer frequency, TF over GST control) | binding signal (ELK1): 1.11 fold enrichment (6-mer frequency, TF over GST control) | binding signal (GABPA): 1.15 fold enrichment (6-mer frequency, TF over GST control) | binding signal (ERG): 1.2 fold enrichment (6-mer frequency, TF over GST control) | binding signal (ELF1): 1.08 fold enrichment (6-mer frequency, TF over GST control) | binding signal (EHF): 1.27 fold enrichment (6-mer frequency, TF over GST control) | binding signal (SPI1): 1.37 fold enrichment (6-mer frequency, TF over GST control) | binding signal (SPIB): 1.22 fold enrichment (6-mer frequency, TF over GST control) | binding signal (ELK3): 1.14 fold enrichment (6-mer frequency, TF over GST control) | binding signal (FEV): 1.13 fold enrichment (6-mer frequency, TF over GST control) | binding signal (ETV5): 1.16 fold enrichment (6-mer frequency, TF over GST control) | binding signal (HSF1): 1.02 fold enrichment (6-mer frequency, TF over GST control) | binding signal (SPIC): 1.14 fold enrichment (6-mer frequency, TF over GST control) | binding signal (ELF4): 1.04 fold enrichment (6-mer frequency, TF over GST control) | binding signal (ELK4): 1.08 fold enrichment (6-mer frequency, TF over GST control) | binding signal (ELF3): 1.09 fold enrichment (6-mer frequency, TF over GST control) | binding signal (CRX): 1.21 fold enrichment (6-mer frequency, TF over GST control) | binding signal (ETV1): 1.25 fold enrichment (6-mer frequency, TF over GST control)
